Bioassay records: PubChem BioAssay, National Center for Advancing Translational Sciences (NCATS)
Compounds with a hit are over-represented: about 7.5% of the library has one in this group of screens.
Rab9 prom act: Rab9 promoter activation; Huh7 Rab9 promoter-luciferase reporter, luminescence, 24 h; Potency, µM (highest dose often 9.22 µM), actives largely listed as activators; 320,000 compounds, 2.8% hits; AID 485297; further: nearly all actives have a fitted effect of over 60% in size
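Luciferase signal after 10 min detection reagent at ambient indicates Rab9 promoter upregulation; stably transfected Huh7 cells were treated 24 h with compound in DMSO at 37 °C, 5% CO2.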
SMN2 splice enh: SMN2 splice variant enhancement | HEK293 SMN2-luciferase splicing reporter, luminescence, 30-36 h | Potency, µM (doses to about 46.1 µM), usual class: activators | 210,000 compounds, 2.8% hits | AID 1458; further: nearly all actives have a fitted effect of over 55% in size
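qHTS luciferase splicing reporter: luminescence rises when SMN2 exon 7 is included in transfected HEK293 cells. Compound exposure lasted 30-36 h at 37C, with 4.5 mM final sodium butyrate as control, followed by a ONE-Glo read.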
ELG1 genotoxic: inducers of genotoxicity in HEK293T ELG1-luciferase cells. 330,000 compounds, 1.3% hits. Potency, µM (highest dose often 46 µM), actives largely listed as activators. HEK293T ELG1-luciferase reporter, luminescence, 16 h; further: nearly all actives have a fitted effect of over 60% in size
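Quantitative HTS format in 1536-well plates. HEK293T ELG1-luciferase reporter cells receive test compound and are incubated 16 hr at 37 °C, 5% CO2; ONE-Glo added, 30 min room temperature, then luminescence read.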
FLuc counter: firefly luciferase modulation, counter-screen for miR-21 project. 360,000 compounds, 6.9% hits. P08659. Potency, µM (doses to about 57.5 µM), actives largely listed as inhibitors. purified FLuc, Km substrates, luminescence inhibition; further: nearly all actives have a fitted effect of over 55% in size
Target sequence (P08659 whole entry, looked up): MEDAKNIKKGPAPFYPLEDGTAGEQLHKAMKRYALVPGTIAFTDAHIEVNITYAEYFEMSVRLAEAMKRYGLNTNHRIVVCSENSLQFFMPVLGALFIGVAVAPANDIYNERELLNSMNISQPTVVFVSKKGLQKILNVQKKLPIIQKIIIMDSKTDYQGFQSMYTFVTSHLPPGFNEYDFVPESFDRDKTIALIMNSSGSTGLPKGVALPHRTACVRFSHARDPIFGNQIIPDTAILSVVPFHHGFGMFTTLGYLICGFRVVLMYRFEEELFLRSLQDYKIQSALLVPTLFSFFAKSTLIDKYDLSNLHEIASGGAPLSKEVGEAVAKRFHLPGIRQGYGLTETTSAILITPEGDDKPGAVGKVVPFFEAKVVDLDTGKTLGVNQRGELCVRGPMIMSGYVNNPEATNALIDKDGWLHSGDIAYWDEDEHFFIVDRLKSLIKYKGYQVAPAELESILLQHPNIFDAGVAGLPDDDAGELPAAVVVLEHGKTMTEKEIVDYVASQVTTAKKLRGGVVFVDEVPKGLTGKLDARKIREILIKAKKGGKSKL
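Purified P. pyralis luciferase (10nM final) with 10uM D-luciferin and 10uM ATP (Km levels) in 50mM Tris acetate pH 7.5, 10mM Mg acetate, 0.01% Tween-20, 0.05% BSA; qHTS 6-point titration, ~60 µM downward; luminescence read.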
NPC1 promoter act: NPC1 promoter activation; Potency, µM (series often up to 9.22 µM), usual class: activators; 320,000 compounds, 2.4% hits; Huh7 NPC1 promoter luciferase reporter, 24 h; further: nearly all actives have a fitted effect of over 60% in size
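Quantitative HTS used a cell-based reporter: Huh7 cells stably bearing the NPC1 promoter upstream of luciferase were treated with compounds for 24 h, and promoter activation was read as luminescence.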
KinaseGlo FLuc: blocks Kinase-Glo luciferase, a counter-screen artifact | Q27757 | AID 1379 | Kinase-Glo luciferase, ATP luminescence, 8 min | 200,000 compounds, 0.28% hits | Potency, µM (top dose mostly 38.3 µM), actives largely listed as inhibitors; further: nearly all actives have a fitted effect of over 60% in size
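Light output from Kinase-Glo luciferase with luciferin and 10 uM ATP in 50 mM imidazole pH 7.2, KCl, MgCl2, Tween 20, BSA; compound pin-delivered, 8-min ambient incubation, then luminescence read.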
Numbers stand for hits; [ ] = remark or other dose. The call rests on the fitted dose curve; in most records, active means well fitted curve in the direction sought with a large enough effect; inconclusive means small, poorly fitted or top-dose-only effect, or another doubt; inactive means no such curve, though single readings can be large; an effect the other way counts as inactive or inconclusive.

`O=C(N/N=C/c1ccc(OCC(=O)N2CCCCC2)cc1)c1ccccc1` gave Rab9 prom act inactive, SMN2 splice enh inconclusive, ELG1 genotoxic inactive, FLuc counter inconclusive, NPC1 promoter act inactive and KinaseGlo FLuc inactive.
Cc1nc(-c2cccc(NC(=O)c3cc4cc(Br)ccc4oc3=O)c2)cs1 was read as Rab9 prom act inactive, SMN2 splice enh inactive, ELG1 genotoxic inactive, FLuc counter inactive, NPC1 promoter act inactive and KinaseGlo FLuc inactive.
Screening CCCOc1cccc(C2c3c(-c4ccccc4O)n[nH]c3C(=O)N2Cc2ccco2)c1 (stereo not drawn) returned SMN2 splice enh inactive and FLuc counter inconclusive.
For COc1ccc(N=Nc2ccc(N)nc2N)cc1 the results were Rab9 prom act 2.51µM, ELG1 genotoxic 9.2µM, FLuc counter 2.39µM and NPC1 promoter act 1µM.
Screening O=CN1CCN(C(=O)c2ccc(-c3nc4ccccc4s3)s2)CC1 returned Rab9 prom act 1.1µM, ELG1 genotoxic inconclusive, FLuc counter 11µM, NPC1 promoter act 1.8µM and KinaseGlo FLuc inactive.
`COc1ccc(C(CC(=O)NCc2ccccc2Cl)N2Cc3ccccc3C2=O)cc1OC` (stereo not drawn) gave FLuc counter inactive.
C=CCn1c2ccccc2c(=O)c2cc(C#Cc3ccsc3)ccc21 was read as Rab9 prom act inactive, ELG1 genotoxic inactive, FLuc counter 0.675µM and NPC1 promoter act inactive.
CC(=O)/C(N=Nc1cc(C)ccc1O)=C(\C)O was read as Rab9 prom act inactive, ELG1 genotoxic inactive, FLuc counter inactive, NPC1 promoter act inactive and KinaseGlo FLuc inactive.
For O=C(NNC(=O)c1ccccc1OCc1ccccc1)c1ccccc1F the results were Rab9 prom act inactive, ELG1 genotoxic inactive, FLuc counter 21µM and NPC1 promoter act inconclusive.
`COCCCn1c(=O)c2sccc2n(Cc2cc(C(=O)OC)ccc2OC)c1=O` gave Rab9 prom act inactive, ELG1 genotoxic inactive, FLuc counter inactive and NPC1 promoter act inactive.
CCn1cc(C(=O)N2CCN(c3ccccc3)CC2)c(=O)c2cc(S(=O)(=O)N3CCC(C)CC3)ccc21 was read as SMN2 splice enh inactive and FLuc counter inactive.
Cc1cc(C(=O)CSc2nnnn2C)c(C)n1Cc1ccco1 was read as Rab9 prom act 2.82µM, ELG1 genotoxic inconclusive, FLuc counter 13.5µM and NPC1 promoter act 2.82µM.
For O=c1c2ccccc2nc(COc2ccccc2)n1/N=C/c1cc([N+](=O)[O-])ccc1O the results were Rab9 prom act inactive, SMN2 splice enh inactive, ELG1 genotoxic inactive, FLuc counter 19µM, NPC1 promoter act inactive and KinaseGlo FLuc inactive.
Screening COc1ccc(S(=O)(=O)Nc2cccc3c2O[C@H](CN(C)C(=O)Nc2ccc(C(F)(F)F)cc2)[C@@H](C)CN([C@H](C)CO)C3=O)cc1 returned ELG1 genotoxic inactive.
For O=C(Nc1ccccc1N1CCOCC1)c1cnccn1 the results were Rab9 prom act inactive, SMN2 splice enh inactive, ELG1 genotoxic inactive, FLuc counter inactive, NPC1 promoter act inactive and KinaseGlo FLuc inactive.
`COc1ccc2oc(=Nc3ccccc3)c(-c3nc4ccccc4[nH]3)cc2c1` gave Rab9 prom act inconclusive, SMN2 splice enh 12.6µM, ELG1 genotoxic 7.31µM, FLuc counter 6.01µM, NPC1 promoter act inconclusive and KinaseGlo FLuc inactive.
Screening CCc1ccc(-c2cc3c(=O)n(CC(=O)NCCCN4CCN(C)CC4)ncn3n2)cc1 returned Rab9 prom act 2.82µM, ELG1 genotoxic inconclusive, FLuc counter 2.39µM and NPC1 promoter act 2.82µM.
`Cc1cccc(C(=O)Nc2ccc(C(=O)N/N=C/c3ccc4c(c3)OCO4)cc2)c1` gave Rab9 prom act inactive, ELG1 genotoxic inactive, FLuc counter inactive and NPC1 promoter act inactive.
For Cc1cccn2c(=O)c(C(=O)NCc3cccc(F)c3)cnc12 the results were FLuc counter inactive.
`CCn1c(CNC(=O)c2ccc(OC)cc2)nnc1SCC(=O)Nc1ccc(C)cc1` gave SMN2 splice enh inactive and FLuc counter inactive.
For CN(C(=O)COC(=O)c1cccnc1Nc1ccccc1F)C1CCS(=O)(=O)C1 (stereo not drawn) the results were Rab9 prom act inactive, SMN2 splice enh inactive, ELG1 genotoxic inactive, FLuc counter inactive, NPC1 promoter act inactive and KinaseGlo FLuc inactive.
For CCCOc1ccc2cc(-c3ccccn3)c(=O)oc2c1 the results were Rab9 prom act 0.45µM, SMN2 splice enh 0.79µM, ELG1 genotoxic inconclusive, FLuc counter 0.24µM, NPC1 promoter act inconclusive and KinaseGlo FLuc 13µM.
For COc1cc(-c2nc(-c3ccc4c(c3)-c3ccccc3S4(=O)=O)c(-c3ccccc3)[nH]2)cc(OC)c1O the results were Rab9 prom act inactive, SMN2 splice enh inactive, ELG1 genotoxic inactive, FLuc counter 6.7µM, NPC1 promoter act inactive and KinaseGlo FLuc inactive.
For O=C(N/N=C\C=C\c1ccc2c(c1)OCO2)c1ccc(F)cc1 the results were Rab9 prom act inactive, SMN2 splice enh inactive, ELG1 genotoxic inactive, FLuc counter inconclusive, NPC1 promoter act inactive and KinaseGlo FLuc inactive.
O=C(Nc1ccccc1F)c1ccc2ncsc2c1 was read as Rab9 prom act 3.98µM, ELG1 genotoxic inactive, FLuc counter inconclusive and NPC1 promoter act 2.24µM.
CCCn1c(SCC(=O)Nc2ccc(S(=O)(=O)N(C)C)cc2)n[nH]c1=O was read as Rab9 prom act inactive, SMN2 splice enh inactive, ELG1 genotoxic inactive, FLuc counter inactive, NPC1 promoter act inactive and KinaseGlo FLuc inactive.
Screening COc1ccc(OC)c(-c2csc(NC(=O)Cc3ccccc3F)n2)c1 returned Rab9 prom act inactive, ELG1 genotoxic inactive, FLuc counter 11µM and NPC1 promoter act inactive.
For Cc1ccc(C(=O)c2cn(Cc3cc(C)ccc3C)c3nc(C)ccc3c2=O)cc1 the results were SMN2 splice enh inactive and FLuc counter inactive.
Screening C[C@@H](CO)NC(=O)c1ccc2c3n(nc2c1)-c1ccccc1CO3 returned Rab9 prom act inconclusive, ELG1 genotoxic inconclusive, FLuc counter 0.6µM and NPC1 promoter act 0.45µM.
Screening CCOc1cccc(C(=O)Nc2ccc(N3CCCC3)cc2)c1 returned Rab9 prom act inconclusive, ELG1 genotoxic inactive, FLuc counter 6.01µM and NPC1 promoter act inconclusive.
O=C(Nc1ccc(Cl)c(C(F)(F)F)c1)C1CCN(S(=O)(=O)c2cccc3nonc23)CC1 was read as SMN2 splice enh inactive and FLuc counter inactive.
For COc1ccccc1-c1cc2ccccc2[nH]1 the results were Rab9 prom act inconclusive, SMN2 splice enh 12.6µM, ELG1 genotoxic inconclusive, FLuc counter 15.1µM, NPC1 promoter act inactive and KinaseGlo FLuc inactive.
`O=C(CN1C(=O)c2ccccc2S1(=O)=O)c1ccc(F)c(F)c1` gave Rab9 prom act inconclusive, ELG1 genotoxic inactive, FLuc counter 10.7µM and NPC1 promoter act inconclusive.
O=C(O)c1cc(C2CC2)nc2ccccc12 was read as Rab9 prom act inactive, SMN2 splice enh inactive, ELG1 genotoxic inactive, FLuc counter inactive, NPC1 promoter act inactive and KinaseGlo FLuc inactive.
`Cc1ccccc1C(=O)Nc1cccc(OCc2cc(=O)n3cccc(C)c3n2)c1` gave FLuc counter inactive.
